# Experimental data reported in article PMC7862700, “An all-to-all approach to the identification of sequence-specific readers for epigenetic DNA modifications on cytosine”.
# Tests used:
# Assay in all cases: DAPPL (digital affinity profiling via proximity ligation, sequencing); 10 mM Tris-HCl pH 7.5, 50 mM NaCl, 1 mM DTT, 4% glycerol, room temperature, 30 min; GST-TFs on glutathione beads, 16-mer random dsDNA library, 0.1% formaldehyde crosslink after washing; high values mean tight binding
# [1] = target: T1, FLI1 (Homo sapiens, UniProt Q01543 1-452); conditions: protein: recombinant; tags: N-terminal GST; dsDNA, one strand shown
# T1 sequence: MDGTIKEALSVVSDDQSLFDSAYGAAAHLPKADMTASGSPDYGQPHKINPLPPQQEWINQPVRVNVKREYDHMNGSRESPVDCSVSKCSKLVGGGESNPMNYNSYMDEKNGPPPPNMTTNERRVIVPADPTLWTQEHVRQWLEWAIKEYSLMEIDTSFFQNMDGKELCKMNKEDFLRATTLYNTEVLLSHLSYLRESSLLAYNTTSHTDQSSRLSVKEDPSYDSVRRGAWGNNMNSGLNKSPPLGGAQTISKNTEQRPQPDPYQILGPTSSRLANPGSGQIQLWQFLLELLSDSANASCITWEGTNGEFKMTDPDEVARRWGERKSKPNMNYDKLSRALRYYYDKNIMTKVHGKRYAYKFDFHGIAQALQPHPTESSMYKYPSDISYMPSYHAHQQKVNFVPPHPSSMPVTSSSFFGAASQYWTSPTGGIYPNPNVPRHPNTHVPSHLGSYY
# Summary of the method: (§1)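 A tag-only sample was pooled with DNA-barcoded human transcription factors that had been expressed in yeast as GST fusions and captured on glutathione beads. The pools were incubated for 30 min at room temperature with 200 nmole of a random double-stranded 16-mer DNA library in Tris/NaCl/DTT/glycerol buffer, then washed, crosslinked with 0.1% formaldehyde, proximity-ligated (BsaI/T4 ligase, 1 h, 37 °C), PCR-amplified and sequenced on an Illumina NextSeq500. Binding signal is each hexamer's read frequency for a factor divided by its frequency for the tag-only sample.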
# [2] = target: T2, ELK1 (Homo sapiens, UniProt P19419 1-428); conditions: protein: recombinant; tags: N-terminal GST; dsDNA, one strand shown
# T2 sequence: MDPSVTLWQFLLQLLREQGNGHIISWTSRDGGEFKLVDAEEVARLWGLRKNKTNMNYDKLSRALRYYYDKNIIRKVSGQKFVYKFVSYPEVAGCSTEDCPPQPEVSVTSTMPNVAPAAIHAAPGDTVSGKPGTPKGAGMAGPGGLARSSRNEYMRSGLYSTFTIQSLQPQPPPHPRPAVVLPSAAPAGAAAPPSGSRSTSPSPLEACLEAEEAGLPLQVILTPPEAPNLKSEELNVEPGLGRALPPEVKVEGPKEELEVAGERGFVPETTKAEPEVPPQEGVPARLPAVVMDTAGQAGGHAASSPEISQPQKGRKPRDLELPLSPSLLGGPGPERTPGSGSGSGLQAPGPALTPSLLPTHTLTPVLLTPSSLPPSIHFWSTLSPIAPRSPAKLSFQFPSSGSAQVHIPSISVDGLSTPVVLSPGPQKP
# Summary of the method: as §1
# [3] = target: T3, GABPA (Homo sapiens, UniProt Q06546 1-454); conditions: protein: recombinant; tags: N-terminal GST; dsDNA, one strand shown
# T3 sequence: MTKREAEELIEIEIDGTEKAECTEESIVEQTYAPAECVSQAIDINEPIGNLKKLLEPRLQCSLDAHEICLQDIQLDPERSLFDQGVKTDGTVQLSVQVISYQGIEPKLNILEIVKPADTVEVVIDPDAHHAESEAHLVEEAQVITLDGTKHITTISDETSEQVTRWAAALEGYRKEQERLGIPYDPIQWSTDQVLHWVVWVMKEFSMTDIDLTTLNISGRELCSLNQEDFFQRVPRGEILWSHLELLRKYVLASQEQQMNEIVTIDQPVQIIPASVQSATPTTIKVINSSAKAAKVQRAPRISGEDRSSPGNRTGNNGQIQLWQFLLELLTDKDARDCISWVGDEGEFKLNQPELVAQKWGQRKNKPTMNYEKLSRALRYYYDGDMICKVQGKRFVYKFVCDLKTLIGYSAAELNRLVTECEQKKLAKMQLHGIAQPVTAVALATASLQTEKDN
# Summary of the method: as §1
# [4] = target: T4, ERG (Homo sapiens, UniProt P11308 1-479); conditions: protein: recombinant; tags: N-terminal GST; dsDNA, one strand shown
# T4 sequence: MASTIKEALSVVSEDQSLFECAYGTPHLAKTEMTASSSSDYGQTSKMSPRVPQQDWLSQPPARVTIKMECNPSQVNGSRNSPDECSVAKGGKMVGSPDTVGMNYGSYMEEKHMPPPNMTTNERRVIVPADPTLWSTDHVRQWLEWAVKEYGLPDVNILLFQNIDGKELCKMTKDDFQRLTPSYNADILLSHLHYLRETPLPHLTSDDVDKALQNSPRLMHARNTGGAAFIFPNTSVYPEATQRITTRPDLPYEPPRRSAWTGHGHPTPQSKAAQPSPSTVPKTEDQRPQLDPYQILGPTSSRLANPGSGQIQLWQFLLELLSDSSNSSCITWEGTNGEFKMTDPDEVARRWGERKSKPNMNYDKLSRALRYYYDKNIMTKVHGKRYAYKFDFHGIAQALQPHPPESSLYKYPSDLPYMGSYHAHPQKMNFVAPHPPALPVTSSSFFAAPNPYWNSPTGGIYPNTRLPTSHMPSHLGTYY
# Summary of the method: as §1
# [5] = target: ELF1 (Homo sapiens, UniProt P32519 1-619); conditions: protein: recombinant; tags: N-terminal GST; dsDNA, one strand shown
# Summary of the method: as §1
# [6] = target: T5, EHF (Homo sapiens, UniProt Q9NZC4 1-300); conditions: protein: recombinant; tags: N-terminal GST; dsDNA, one strand shown
# T5 sequence: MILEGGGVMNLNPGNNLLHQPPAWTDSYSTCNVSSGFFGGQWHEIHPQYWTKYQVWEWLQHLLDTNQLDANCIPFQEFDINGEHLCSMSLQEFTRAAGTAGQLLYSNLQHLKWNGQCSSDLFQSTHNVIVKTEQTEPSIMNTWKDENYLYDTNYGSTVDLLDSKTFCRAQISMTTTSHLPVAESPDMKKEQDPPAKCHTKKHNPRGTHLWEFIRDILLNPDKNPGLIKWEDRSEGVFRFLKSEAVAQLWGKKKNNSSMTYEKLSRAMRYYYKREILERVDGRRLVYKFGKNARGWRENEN
# Summary of the method: as §1
# [7] = target: SPI1 (Homo sapiens, UniProt P17947 1-270); conditions: protein: recombinant; tags: N-terminal GST; dsDNA, one strand shown
# Summary of the method: as §1
# [8] = target: SPIB (Homo sapiens, UniProt Q01892 1-262); conditions: protein: recombinant; tags: N-terminal GST; dsDNA, one strand shown
# Summary of the method: as §1
# [9] = target: T6, ELK3 (Homo sapiens, UniProt P41970 1-407); conditions: protein: recombinant; tags: N-terminal GST; dsDNA, one strand shown
# T6 sequence: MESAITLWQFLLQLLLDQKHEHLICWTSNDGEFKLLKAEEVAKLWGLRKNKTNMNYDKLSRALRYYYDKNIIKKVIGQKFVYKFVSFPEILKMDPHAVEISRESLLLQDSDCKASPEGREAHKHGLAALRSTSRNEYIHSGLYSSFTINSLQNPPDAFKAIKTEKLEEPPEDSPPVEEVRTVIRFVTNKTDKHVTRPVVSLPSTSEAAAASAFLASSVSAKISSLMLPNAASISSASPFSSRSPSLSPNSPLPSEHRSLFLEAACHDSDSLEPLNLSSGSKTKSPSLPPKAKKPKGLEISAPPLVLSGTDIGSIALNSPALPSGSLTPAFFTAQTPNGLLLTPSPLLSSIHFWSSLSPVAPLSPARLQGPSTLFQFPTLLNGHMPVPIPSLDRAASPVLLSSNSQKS
# Summary of the method: as §1
# [10] = target: T7, FEV (Homo sapiens, UniProt Q99581 1-238); conditions: protein: recombinant; tags: N-terminal GST; dsDNA, one strand shown
# T7 sequence: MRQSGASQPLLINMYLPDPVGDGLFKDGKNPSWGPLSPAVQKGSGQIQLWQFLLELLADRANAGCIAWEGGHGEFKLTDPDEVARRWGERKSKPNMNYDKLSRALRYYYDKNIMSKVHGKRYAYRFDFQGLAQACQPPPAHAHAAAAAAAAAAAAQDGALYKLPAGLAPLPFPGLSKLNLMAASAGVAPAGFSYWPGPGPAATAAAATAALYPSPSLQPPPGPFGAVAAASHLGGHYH
# Summary of the method: as §1
# [11] = target: ETV5 (Homo sapiens, UniProt P41161 1-510); conditions: protein: recombinant; tags: N-terminal GST; dsDNA, one strand shown
# Summary of the method: as §1
# [12] = target: HSF1 (Homo sapiens, UniProt Q00613 1-529); conditions: protein: recombinant; tags: N-terminal GST; chain copies: 3; dsDNA, one strand shown
# Summary of the method: as §1
# [13] = target: T8, SPIC (Homo sapiens, UniProt Q8N5J4 1-248); conditions: protein: recombinant; tags: N-terminal GST; dsDNA, one strand shown
# T8 sequence: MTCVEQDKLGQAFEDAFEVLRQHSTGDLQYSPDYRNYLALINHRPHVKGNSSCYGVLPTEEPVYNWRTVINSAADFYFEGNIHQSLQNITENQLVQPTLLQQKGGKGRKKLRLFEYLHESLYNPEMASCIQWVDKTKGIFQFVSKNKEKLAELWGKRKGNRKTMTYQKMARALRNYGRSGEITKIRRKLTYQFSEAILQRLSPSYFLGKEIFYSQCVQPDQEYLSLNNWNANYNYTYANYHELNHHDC
# Summary of the method: as §1
# [14] = target: ELF4 (Homo sapiens, UniProt Q99607 1-663); conditions: protein: recombinant; tags: N-terminal GST; dsDNA, one strand shown
# Summary of the method: as §1
# [15] = target: T9, ELK4 (Homo sapiens, UniProt P28324-2 1-405); conditions: protein: recombinant; tags: N-terminal GST; dsDNA, one strand shown
# T9 sequence: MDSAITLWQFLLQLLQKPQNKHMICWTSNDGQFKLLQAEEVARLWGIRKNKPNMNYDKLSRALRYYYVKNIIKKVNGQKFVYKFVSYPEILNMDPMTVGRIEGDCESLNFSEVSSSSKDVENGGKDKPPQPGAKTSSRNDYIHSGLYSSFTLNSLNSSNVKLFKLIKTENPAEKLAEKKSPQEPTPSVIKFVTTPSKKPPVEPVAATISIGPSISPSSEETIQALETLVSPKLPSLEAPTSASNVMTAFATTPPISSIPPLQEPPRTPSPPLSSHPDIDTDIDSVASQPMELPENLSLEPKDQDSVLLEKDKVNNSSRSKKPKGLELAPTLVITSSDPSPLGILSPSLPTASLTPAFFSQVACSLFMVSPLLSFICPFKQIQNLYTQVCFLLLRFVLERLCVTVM
# Summary of the method: as §1
# [16] = target: T10, ETV2 (Homo sapiens, UniProt O00321 1-342); conditions: protein: recombinant; tags: N-terminal GST; dsDNA, one strand shown
# T10 sequence: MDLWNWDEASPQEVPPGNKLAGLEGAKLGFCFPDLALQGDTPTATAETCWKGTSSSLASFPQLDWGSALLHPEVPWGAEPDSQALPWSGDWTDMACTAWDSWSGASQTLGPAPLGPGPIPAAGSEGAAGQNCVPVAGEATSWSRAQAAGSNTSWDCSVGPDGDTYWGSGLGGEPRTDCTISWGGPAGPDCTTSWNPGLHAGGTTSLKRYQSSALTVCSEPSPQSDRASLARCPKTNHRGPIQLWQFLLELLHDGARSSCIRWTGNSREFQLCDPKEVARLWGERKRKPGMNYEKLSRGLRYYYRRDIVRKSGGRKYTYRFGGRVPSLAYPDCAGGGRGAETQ
# Summary of the method: as §1
# [17] = target: T11, ELF3 (Homo sapiens, UniProt P78545 1-371); conditions: protein: recombinant; tags: N-terminal GST; dsDNA, one strand shown
# T11 sequence: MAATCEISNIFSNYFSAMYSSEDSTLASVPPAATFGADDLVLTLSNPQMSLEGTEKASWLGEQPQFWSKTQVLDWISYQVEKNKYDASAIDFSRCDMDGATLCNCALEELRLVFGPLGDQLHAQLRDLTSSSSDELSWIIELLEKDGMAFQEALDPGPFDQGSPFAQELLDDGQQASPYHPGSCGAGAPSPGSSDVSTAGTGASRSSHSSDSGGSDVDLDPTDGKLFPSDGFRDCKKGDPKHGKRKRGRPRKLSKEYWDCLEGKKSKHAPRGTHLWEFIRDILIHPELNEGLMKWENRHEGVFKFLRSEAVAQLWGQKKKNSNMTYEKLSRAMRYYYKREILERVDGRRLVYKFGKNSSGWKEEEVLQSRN
# Summary of the method: as §1
# [18] = target: CRX (Homo sapiens, UniProt O43186 1-299); conditions: protein: recombinant; tags: N-terminal GST; dsDNA, one strand shown
# Summary of the method: as §1
# [19] = target: ETV1 (Homo sapiens, UniProt P50549 1-477); conditions: protein: recombinant; tags: N-terminal GST; dsDNA, one strand shown
# Summary of the method: as §1
# Sequence of ETV1 (P50549 whole entry): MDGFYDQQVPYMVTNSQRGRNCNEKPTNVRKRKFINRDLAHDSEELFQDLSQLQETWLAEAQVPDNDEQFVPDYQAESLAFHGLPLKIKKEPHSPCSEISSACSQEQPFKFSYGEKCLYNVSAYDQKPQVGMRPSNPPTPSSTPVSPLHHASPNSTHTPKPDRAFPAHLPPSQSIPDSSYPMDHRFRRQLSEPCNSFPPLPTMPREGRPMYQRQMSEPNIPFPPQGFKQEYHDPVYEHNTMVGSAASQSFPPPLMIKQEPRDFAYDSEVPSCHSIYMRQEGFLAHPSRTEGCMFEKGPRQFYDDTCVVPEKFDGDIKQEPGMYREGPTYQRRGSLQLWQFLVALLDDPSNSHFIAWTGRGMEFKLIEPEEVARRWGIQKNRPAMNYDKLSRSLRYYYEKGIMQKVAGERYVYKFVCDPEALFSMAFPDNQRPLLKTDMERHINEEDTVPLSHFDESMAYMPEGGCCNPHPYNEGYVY
# Sequence of ELF4 (Q99607 whole entry): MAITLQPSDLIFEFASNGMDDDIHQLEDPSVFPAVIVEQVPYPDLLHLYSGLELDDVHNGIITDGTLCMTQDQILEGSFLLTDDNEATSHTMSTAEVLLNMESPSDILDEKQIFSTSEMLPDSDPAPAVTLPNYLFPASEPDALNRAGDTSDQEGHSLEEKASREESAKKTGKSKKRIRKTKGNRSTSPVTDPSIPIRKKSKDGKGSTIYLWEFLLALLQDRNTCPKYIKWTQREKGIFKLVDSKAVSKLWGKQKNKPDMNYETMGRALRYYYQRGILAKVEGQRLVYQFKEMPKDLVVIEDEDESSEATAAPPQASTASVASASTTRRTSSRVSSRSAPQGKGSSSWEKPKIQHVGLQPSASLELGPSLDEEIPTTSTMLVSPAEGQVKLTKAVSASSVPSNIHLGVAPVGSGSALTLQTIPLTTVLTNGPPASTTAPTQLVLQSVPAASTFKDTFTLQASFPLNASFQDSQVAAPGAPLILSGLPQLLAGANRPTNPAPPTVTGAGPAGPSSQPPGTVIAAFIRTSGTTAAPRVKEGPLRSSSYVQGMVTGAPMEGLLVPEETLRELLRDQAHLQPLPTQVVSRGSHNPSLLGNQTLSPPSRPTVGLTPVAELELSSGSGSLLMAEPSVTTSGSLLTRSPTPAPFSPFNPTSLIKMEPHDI
# Sequence of CRX (O43186 whole entry): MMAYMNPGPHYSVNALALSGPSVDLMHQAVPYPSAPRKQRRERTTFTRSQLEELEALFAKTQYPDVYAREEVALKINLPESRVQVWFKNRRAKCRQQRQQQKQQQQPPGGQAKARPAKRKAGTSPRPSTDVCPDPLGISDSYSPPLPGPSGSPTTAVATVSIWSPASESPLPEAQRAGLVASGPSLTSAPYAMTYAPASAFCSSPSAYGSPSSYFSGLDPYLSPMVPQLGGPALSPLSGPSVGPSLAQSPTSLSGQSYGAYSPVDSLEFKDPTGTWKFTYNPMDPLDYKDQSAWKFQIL
# Sequence of SPIB (Q01892 whole entry): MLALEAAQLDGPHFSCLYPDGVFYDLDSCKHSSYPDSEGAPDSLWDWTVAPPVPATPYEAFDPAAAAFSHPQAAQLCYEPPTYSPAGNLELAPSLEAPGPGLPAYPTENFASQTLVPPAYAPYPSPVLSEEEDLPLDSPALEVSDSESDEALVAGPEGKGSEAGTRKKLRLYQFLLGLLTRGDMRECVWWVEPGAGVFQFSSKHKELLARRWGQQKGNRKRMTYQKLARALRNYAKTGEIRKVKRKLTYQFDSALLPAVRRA
# Sequence of ETV5 (P41161 whole entry): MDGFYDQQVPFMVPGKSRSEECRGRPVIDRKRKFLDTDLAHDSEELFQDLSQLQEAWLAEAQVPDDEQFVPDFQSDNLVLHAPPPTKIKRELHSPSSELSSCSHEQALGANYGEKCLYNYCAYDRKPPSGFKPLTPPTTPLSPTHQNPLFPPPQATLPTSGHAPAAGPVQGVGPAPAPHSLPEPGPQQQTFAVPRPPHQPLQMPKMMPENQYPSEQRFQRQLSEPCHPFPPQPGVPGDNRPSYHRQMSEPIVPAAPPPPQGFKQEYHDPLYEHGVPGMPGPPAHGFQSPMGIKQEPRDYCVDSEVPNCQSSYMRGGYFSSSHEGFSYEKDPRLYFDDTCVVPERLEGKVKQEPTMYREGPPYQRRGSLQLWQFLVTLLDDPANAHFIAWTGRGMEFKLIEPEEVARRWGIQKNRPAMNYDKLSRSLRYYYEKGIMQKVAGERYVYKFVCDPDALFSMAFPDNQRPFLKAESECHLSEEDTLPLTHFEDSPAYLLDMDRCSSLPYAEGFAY
# Sequence of HSF1 (Q00613 whole entry): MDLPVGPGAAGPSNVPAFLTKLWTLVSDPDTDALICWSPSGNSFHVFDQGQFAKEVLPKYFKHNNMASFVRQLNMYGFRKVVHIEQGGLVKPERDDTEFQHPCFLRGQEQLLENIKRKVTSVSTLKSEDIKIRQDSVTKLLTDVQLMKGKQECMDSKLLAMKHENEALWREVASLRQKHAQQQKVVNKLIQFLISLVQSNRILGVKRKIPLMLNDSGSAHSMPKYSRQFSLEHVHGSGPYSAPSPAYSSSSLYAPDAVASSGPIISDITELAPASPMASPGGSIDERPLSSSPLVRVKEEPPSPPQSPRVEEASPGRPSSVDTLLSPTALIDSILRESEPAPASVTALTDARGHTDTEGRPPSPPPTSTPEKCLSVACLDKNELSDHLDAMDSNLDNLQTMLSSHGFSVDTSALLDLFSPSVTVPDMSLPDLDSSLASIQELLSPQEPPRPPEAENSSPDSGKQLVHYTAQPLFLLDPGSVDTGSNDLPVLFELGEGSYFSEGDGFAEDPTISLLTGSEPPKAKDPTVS
# Sequence of ELF1 (P32519 whole entry): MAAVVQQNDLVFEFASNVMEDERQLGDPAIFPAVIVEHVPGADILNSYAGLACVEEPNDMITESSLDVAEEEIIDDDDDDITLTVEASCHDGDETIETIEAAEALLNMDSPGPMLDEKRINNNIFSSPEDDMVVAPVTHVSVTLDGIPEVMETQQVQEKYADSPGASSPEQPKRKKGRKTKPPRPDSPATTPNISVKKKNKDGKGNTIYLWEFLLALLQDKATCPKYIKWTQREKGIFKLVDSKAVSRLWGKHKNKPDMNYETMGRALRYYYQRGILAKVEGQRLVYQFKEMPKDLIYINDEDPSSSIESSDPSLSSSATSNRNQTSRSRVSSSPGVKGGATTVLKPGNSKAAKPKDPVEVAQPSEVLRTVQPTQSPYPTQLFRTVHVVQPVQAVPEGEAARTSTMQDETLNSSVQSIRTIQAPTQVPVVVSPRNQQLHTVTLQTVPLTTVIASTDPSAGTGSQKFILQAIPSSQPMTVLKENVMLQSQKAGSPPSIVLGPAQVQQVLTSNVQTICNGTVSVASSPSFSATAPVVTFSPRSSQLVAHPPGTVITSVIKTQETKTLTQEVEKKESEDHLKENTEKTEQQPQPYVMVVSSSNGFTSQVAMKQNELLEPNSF
sequence,measurement,setting,value
TAGCTA,binding signal,[1],"1.22 fold enrichment (6-mer frequency, TF over GST control)"
same,binding signal,[2],"1.24 fold enrichment (6-mer frequency, TF over GST control)"
same,binding signal,[3],"1.21 fold enrichment (6-mer frequency, TF over GST control)"
same,binding signal,[4],"1.22 fold enrichment (6-mer frequency, TF over GST control)"
same,binding signal,[5],"1.25 fold enrichment (6-mer frequency, TF over GST control)"
same,binding signal,[6],"1.22 fold enrichment (6-mer frequency, TF over GST control)"
same,binding signal,[7],"1.2 fold enrichment (6-mer frequency, TF over GST control)"
same,binding signal,[8],"1.22 fold enrichment (6-mer frequency, TF over GST control)"
same,binding signal,[9],"1.29 fold enrichment (6-mer frequency, TF over GST control)"
same,binding signal,[10],"1.22 fold enrichment (6-mer frequency, TF over GST control)"
same,binding signal,[11],"1.24 fold enrichment (6-mer frequency, TF over GST control)"
same,binding signal,[12],"1.47 fold enrichment (6-mer frequency, TF over GST control)"
same,binding signal,[13],"1.22 fold enrichment (6-mer frequency, TF over GST control)"
same,binding signal,[14],"1.28 fold enrichment (6-mer frequency, TF over GST control)"
same,binding signal,[15],"1.3 fold enrichment (6-mer frequency, TF over GST control)"
same,binding signal,[16],"1.27 fold enrichment (6-mer frequency, TF over GST control)"
same,binding signal,[17],"1.17 fold enrichment (6-mer frequency, TF over GST control)"
same,binding signal,[18],"1.58 fold enrichment (6-mer frequency, TF over GST control)"
same,binding signal,[19],"1.27 fold enrichment (6-mer frequency, TF over GST control)"
